High-throughput results: PubChem BioAssay, National Center for Advancing Translational Sciences (NCATS)
Only some compounds are listed: those with a hit (about 9.4% of all), similar ones and a draw of the others.
AMA1 RON2 block: disrupts binding of P. falciparum AMA1 to RON2; AlphaScreen AMA1-biotinylated RON2 peptide binding; Potency, µM (doses to about 58.2 µM), without a hit: at the highest dose activity change, negative = inhibition, hits mostly inhibitors; hit rate 0.2% among 360,000;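 further: 0% = vehicle wells and -100% = peptide control; nearly all actives have a fitted effect of over 45% in size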
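AMA1 (3D7) with his tag at 25 nM final met compounds first, then biotinylated RON2 peptide at 25 nM; detection used donor plus acceptor beads, 10 µg/mL apiece, read by AlphaScreen after 30 min at room temperature.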
Pf growth 96h: P. falciparum growth inhibition at 96 hours. P. falciparum luciferase reporter growth, 96 h. Potency, µM (titrated, usually from 28.7 µM), for the others: at the highest dose activity change, negative = inhibition, actives largely listed as inhibitors. hit rate 6.9% among 320,000; further: on the % scale 0 is the no-effect control and ±100 the full control effect
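96 h incubation, 37 C, 5% CO2, of luciferase-reporter P. falciparum-infected RBCs (2% hematocrit, 0.05% parasitemia final) with test compounds; endpoint luminescence.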
Pf growth 48h: inhibits P. falciparum growth in the first generation, 48 h; P. falciparum luciferase growth in erythrocytes, 48 h; Potency, µM (top dose mostly 28.7 µM), without a hit: at the highest dose activity change, negative = inhibition, hits mostly inhibitors; hit rate 5.9% among 310,000; AID 504832; further: on the % scale 0 is the no-effect control and ±100 the full control effect
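Luminescence readout; reporter = integrated firefly luciferase in P. falciparum. RBC culture at 2% hematocrit, 0.1% parasitemia final, 37 C/5% CO2; decreased signal taken as growth inhibition.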
SARS PLP yeast: inhibitors of SARS-CoV papain-like protease in yeast. S. cerevisiae expressing SARS-CoV PLpro, growth rescue. Potency, µM (doses to about 32.9 µM), for the others: at the highest dose activity, positive = growth rescue, most hits filed as activators. hit rate 0.19% among 330,000. AID 485353; calls by dose curve; further: 0% is about no effect; nearly all actives have a fitted effect of over 55% in size
An asterisk follows results filed as active; ? = inconclusive; · = no result given. Unless noted, the call rests on the fitted dose curve; in most records, active means well fitted curve in the direction sought with a large enough effect; inconclusive means small, poorly fitted or top-dose-only effect, or another doubt; inactive means no such curve, though single readings can be large; an effect the other way counts as inactive or inconclusive. Potency means the concentration at half of the fitted maximal effect.

SMILES	AMA1 RON2 block	Pf growth 96h	Pf growth 48h	SARS PLP yeast
CCOc1ccc(NC(=O)CCNC(=O)Cn2ccc3ccccc3c2=O)cc1	12%	?	-18%	?
CC[n+]1ccc(C)c2cc(S(=O)C(F)(F)F)ccc21 (stereo not drawn)	-9%	?	3.7µM*	-3%
COCC(C)n1c(SCC(=O)N2CC(=O)Nc3ccccc32)nc2ccccc2c1=O (stereo not drawn)	-6%	?	13µM*	-1%
CCCCCCSc1cccc(-c2nc3ccc(C)cn3c2NC2CCCCC2)c1	-2%	5.2µM*	9.3µM*	-16%
O=C(Nc1nccs1)c1cc(-c2ccncc2)nc2ccccc12	16%	?	?	-1%
Cn1ccc(NC(=O)CCl)n1	-16%	-22%	?	13%
Cc1ccc(-c2nn3c(C)nnc3s2)cc1NC(=O)c1ccco1	-15%	26%	-3%	1%
CC(C)(C)c1cc(NC(=O)COC(=O)c2ccc(O)cc2O)n(-c2ccccc2)n1	-4%	?	?	-1%
CN1C(C(=O)NCc2ccccc2)CC2Cn3c(nc4cc(Cl)c(Cl)cc43)C21 (stereo not drawn)	-4%	38%	19%	-1%
COc1ccc(N2c3ccccc3CN(Cc3ccccc3)[C@@H](C)[C@H]2Cc2cccnc2)cc1	14µM*	·	·	·
CCOc1ccc(CN(C)Cc2cc(=O)oc3cc(C)c(Cl)cc23)cc1	5%	?	?	3%
COc1ccc(C(=O)O/N=C(\N)c2ccncc2)cc1OC	-20%	?	?	1%
CCOCCCNC(=O)c1cc(Sc2ccc(F)cc2)nc2ccccc12	16%	13µM*	17%	-12%
Cc1cc(C)c(C)c(S(=O)(=O)N2CCN(c3ncnc4ccccc34)CC2)c1C	-1%	?	12µM*	-8%
COc1ccc(F)cc1CN1CCN(c2cc(C)nc3c4c(C)cc(C)nc4nn23)CC1	·	?	15µM*	16%
COc1ccc(C(C(N)=O)c2ncc(C(F)(F)F)cc2Cl)cc1 (stereo not drawn)	0%	0%	?	1%
COc1ccccc1N1CCN(CC(O)COCCOc2ccc(Br)cc2)CC1 (stereo not drawn)	-7%	13µM*	-9%	-20%
CCN(CC)S(=O)(=O)c1cccc(NC(=O)c2cc(=O)[nH]c3ccccc23)c1	-17%	13%	3%	?
Cc1c(O)c2c3c(cccc3c1O)C(=O)N(c1ccccc1)C2=O	1%	10µM*	?	-33%
O=C(c1cccs1)N1CCN(c2nc3ccccc3s2)CC1	4%	53%	5%	-2%
Cc1nc2nc(SCC(=O)NCCCN3CCCC(C)C3)nn2c(C)c1Cc1ccccc1Cl (stereo not drawn)	2%	31%	13µM*	-3%
Cc1ccc(-n2c(C)c([N+](=O)[O-])c3ccc(O)c(CN(C)C)c32)cc1	-9%	·	13µM*	6%
Brc1ccc(CSc2nnc(Cc3c[nH]c4ccccc34)o2)cc1	-16%	-9%	?	·
COc1ccc(CN(Cc2ccc(OC)cc2)S(=O)(=O)c2ccc(-n3cnnn3)c(C)c2)cc1	-14%	13µM*	?	-5%
CCOc1ccccc1NC(=O)NNS(=O)(=O)c1ccc([N+](=O)[O-])cc1	10%	0%	-6%	5%
SMILES	AMA1 RON2 block	Pf growth 96h	Pf growth 48h	SARS PLP yeast
COc1ccc(/C=C/C(=O)NCc2cccnc2)cc1	10%	?	12%	-3%
Cc1ccc(-n2cc(CN3CCNC(=O)CC3)c(-c3cccc(C)c3)n2)cc1	-10%	-21%	?	-1%
Cc1ccc(NC(=S)NNC(C)(C)C)cc1	18%	5.9µM*	13µM*	-1%
O=C(c1cccc(Cl)c1)N1CCC(=O)N([C@H](COCc2ccccc2)Cc2ccccc2)CC1	1%	·	·	·
CN1CCN(c2nc(-c3ccccc3)ncc2S(=O)(=O)c2ccccc2)CC1	-21%	?	?	-1%
CCOC(=O)C1=C(C)NC(C)=C(C(=O)OCC)C1c1cn(-c2ccccc2)nc1-c1ccco1	-4%	·	4.7µM*	0%
Cn1c(=O)c2c(nc(Br)n2Cc2ccccc2Cl)n(C)c1=O	8%	?	0%	-17%
CCOc1ccc(CN2CCN(Cc3c(C)nn(CC)c3C)CC2CCO)cc1 (stereo not drawn)	2%	14%	-18%	-1%
O=C(CNC(=O)c1ccccc1Br)N/N=C/c1ccc(O)cc1	23%	?	203%	-3%
Cc1ccc(S(=O)(=O)N(C)c2ccc(OCC(=O)NCC3(N(C)C)CCCCC3)cc2)cc1	-14%	9.3µM*	9.3µM*	-14%
COc1ccc(Cn2c(-c3ccc(C)cc3)c[n+]3ccccc23)cc1	1%	0.1µM*	0.37µM*	-18%
